Data from the supplement of paper PMC11732987, “Enantioselective OTUD7B fragment discovery through chemoproteomics screening and high-throughput optimisation” (Communications Chemistry, 2025).

Columns and labels:
Test in all cases: log2 ratio of Biotin-Ahx-Ub-VS probe labelling (fragment/DMSO); higher = less target engagement (more negative = stronger competition), active = hit call of the paper (q ≤ 0.05, log2 ratio ≤ -1)
Details in all cases: compound concentration: 200 uM; treatment time: 3 h
[1] = biological target: USP34 (UniProt Q70CQ2)
How it was run: (§1)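 Using Biotin-Ahx-Ub-VS at 0.5 µM final for 1 h, DUBs were labelled in HEK293T lysate (495 µg per sample) that had first been treated in triplicate with fragment at 200 µM or vehicle for 3 h. NeutrAvidin enrichment, LysC and trypsin digestion and diaPASEF LC-MS/MS followed. Spectronaut label-free quantities were global-median-normalised. Values are average log2 fragment/vehicle ratios by unpaired t-test, using proteins with ≥2 unique peptides.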

[2] = biological target: T1, USP36 (UniProt Q9P275)
T1 sequence (whole entry): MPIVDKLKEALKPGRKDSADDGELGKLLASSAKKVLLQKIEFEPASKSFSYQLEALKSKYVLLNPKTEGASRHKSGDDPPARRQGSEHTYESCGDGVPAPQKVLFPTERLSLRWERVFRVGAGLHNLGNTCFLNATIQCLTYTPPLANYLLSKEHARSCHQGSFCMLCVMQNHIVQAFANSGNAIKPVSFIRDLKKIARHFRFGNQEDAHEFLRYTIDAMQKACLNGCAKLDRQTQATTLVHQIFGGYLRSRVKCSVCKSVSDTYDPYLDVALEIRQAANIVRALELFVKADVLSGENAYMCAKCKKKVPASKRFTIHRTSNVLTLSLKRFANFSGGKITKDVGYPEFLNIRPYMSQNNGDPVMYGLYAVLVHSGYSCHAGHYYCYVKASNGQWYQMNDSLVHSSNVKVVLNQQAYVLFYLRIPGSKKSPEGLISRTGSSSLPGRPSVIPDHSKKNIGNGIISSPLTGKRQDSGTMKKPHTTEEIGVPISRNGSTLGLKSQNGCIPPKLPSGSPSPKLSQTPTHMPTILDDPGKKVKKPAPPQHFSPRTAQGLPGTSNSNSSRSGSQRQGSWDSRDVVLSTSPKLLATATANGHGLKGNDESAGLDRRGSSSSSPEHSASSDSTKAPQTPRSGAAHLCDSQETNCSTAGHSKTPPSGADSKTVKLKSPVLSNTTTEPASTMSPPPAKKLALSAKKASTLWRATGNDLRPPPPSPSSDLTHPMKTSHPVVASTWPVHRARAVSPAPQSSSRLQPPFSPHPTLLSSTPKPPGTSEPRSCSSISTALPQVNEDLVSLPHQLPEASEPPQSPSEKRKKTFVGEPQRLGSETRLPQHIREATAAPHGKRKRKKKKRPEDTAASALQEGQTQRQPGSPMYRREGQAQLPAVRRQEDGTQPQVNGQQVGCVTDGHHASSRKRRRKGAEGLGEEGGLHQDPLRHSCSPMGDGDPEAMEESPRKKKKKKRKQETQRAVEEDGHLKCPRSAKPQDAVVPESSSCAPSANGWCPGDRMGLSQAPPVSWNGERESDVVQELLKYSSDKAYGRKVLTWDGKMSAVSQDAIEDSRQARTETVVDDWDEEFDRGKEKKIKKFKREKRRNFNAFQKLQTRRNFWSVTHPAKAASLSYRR
How it was run: as §1

[3] = biological target: T2, USP38 (UniProt Q8NB14)
T2 sequence (whole entry): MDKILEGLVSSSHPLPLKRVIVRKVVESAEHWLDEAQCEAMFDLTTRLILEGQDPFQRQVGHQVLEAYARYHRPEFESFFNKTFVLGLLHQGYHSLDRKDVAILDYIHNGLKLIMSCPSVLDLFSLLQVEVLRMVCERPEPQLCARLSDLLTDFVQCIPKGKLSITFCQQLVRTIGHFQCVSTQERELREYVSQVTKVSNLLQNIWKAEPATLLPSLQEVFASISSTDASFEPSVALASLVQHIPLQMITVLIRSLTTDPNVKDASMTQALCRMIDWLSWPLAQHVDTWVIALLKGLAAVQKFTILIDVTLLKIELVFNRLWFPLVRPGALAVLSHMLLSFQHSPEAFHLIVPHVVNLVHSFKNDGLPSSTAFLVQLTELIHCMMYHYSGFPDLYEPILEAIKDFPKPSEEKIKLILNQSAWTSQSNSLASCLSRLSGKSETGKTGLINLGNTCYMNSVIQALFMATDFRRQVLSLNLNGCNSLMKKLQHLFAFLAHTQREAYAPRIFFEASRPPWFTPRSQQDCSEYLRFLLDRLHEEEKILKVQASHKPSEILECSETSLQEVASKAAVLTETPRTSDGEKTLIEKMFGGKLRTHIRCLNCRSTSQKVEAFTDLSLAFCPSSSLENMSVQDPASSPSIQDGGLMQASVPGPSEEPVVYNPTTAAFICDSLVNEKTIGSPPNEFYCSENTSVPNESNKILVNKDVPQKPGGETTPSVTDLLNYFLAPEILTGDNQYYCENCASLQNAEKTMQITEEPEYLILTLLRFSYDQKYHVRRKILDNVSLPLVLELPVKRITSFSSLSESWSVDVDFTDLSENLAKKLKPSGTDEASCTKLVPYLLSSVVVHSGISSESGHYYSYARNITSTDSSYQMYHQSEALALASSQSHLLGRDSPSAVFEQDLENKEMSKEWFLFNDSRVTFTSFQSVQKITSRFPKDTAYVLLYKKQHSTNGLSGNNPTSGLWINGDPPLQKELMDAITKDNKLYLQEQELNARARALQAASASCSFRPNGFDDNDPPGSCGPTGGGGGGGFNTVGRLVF
How it was run: as §1

[4] = biological target: T3, USP39 (UniProt Q53GS9)
T3 sequence (whole entry): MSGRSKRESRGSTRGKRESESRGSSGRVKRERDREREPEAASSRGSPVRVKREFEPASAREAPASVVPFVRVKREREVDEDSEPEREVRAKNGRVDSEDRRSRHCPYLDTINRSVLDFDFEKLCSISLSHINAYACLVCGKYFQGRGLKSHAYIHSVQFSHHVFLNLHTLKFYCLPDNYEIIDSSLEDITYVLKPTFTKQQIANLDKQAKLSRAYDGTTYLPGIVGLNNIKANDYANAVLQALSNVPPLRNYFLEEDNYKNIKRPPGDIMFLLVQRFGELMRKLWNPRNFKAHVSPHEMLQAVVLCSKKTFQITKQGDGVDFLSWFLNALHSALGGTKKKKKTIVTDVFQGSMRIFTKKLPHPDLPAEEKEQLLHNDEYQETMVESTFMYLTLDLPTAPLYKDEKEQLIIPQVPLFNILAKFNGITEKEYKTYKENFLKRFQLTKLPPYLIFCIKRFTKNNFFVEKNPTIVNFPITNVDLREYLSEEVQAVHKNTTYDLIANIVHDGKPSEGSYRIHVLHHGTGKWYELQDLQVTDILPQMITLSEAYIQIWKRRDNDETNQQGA
How it was run: as §1

[5] = biological target: T4, USP4 (UniProt Q13107)
T4 sequence (whole entry): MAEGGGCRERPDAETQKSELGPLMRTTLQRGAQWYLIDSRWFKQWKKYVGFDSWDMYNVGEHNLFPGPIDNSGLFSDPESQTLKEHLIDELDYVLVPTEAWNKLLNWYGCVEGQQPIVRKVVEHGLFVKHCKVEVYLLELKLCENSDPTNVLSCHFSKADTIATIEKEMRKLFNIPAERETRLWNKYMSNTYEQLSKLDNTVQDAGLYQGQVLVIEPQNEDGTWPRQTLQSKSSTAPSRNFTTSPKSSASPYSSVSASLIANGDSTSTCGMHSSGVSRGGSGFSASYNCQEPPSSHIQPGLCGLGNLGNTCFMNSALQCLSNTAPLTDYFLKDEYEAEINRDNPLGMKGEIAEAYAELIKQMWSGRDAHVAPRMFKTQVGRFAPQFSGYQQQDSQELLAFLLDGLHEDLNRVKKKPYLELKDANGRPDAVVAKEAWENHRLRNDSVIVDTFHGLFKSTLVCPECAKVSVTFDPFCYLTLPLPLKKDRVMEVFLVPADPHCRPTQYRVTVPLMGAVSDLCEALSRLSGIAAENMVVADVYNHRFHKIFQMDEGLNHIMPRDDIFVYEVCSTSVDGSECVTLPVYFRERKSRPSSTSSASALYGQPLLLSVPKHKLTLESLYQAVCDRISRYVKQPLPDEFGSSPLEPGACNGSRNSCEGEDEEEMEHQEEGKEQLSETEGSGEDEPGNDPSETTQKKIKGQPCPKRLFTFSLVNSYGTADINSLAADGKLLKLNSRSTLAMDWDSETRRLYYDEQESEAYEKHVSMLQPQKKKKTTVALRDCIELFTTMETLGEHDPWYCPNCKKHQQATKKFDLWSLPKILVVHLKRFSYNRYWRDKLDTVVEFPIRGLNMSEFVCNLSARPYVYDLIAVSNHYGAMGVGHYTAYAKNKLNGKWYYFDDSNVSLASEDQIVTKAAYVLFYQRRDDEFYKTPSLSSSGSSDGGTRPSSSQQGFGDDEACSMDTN
How it was run: as §1

Measured: log2 ratio of Biotin-Ahx-Ub-VS probe labelling

Sequence of USP34 (Q70CQ2 whole entry, the tested form may be a part): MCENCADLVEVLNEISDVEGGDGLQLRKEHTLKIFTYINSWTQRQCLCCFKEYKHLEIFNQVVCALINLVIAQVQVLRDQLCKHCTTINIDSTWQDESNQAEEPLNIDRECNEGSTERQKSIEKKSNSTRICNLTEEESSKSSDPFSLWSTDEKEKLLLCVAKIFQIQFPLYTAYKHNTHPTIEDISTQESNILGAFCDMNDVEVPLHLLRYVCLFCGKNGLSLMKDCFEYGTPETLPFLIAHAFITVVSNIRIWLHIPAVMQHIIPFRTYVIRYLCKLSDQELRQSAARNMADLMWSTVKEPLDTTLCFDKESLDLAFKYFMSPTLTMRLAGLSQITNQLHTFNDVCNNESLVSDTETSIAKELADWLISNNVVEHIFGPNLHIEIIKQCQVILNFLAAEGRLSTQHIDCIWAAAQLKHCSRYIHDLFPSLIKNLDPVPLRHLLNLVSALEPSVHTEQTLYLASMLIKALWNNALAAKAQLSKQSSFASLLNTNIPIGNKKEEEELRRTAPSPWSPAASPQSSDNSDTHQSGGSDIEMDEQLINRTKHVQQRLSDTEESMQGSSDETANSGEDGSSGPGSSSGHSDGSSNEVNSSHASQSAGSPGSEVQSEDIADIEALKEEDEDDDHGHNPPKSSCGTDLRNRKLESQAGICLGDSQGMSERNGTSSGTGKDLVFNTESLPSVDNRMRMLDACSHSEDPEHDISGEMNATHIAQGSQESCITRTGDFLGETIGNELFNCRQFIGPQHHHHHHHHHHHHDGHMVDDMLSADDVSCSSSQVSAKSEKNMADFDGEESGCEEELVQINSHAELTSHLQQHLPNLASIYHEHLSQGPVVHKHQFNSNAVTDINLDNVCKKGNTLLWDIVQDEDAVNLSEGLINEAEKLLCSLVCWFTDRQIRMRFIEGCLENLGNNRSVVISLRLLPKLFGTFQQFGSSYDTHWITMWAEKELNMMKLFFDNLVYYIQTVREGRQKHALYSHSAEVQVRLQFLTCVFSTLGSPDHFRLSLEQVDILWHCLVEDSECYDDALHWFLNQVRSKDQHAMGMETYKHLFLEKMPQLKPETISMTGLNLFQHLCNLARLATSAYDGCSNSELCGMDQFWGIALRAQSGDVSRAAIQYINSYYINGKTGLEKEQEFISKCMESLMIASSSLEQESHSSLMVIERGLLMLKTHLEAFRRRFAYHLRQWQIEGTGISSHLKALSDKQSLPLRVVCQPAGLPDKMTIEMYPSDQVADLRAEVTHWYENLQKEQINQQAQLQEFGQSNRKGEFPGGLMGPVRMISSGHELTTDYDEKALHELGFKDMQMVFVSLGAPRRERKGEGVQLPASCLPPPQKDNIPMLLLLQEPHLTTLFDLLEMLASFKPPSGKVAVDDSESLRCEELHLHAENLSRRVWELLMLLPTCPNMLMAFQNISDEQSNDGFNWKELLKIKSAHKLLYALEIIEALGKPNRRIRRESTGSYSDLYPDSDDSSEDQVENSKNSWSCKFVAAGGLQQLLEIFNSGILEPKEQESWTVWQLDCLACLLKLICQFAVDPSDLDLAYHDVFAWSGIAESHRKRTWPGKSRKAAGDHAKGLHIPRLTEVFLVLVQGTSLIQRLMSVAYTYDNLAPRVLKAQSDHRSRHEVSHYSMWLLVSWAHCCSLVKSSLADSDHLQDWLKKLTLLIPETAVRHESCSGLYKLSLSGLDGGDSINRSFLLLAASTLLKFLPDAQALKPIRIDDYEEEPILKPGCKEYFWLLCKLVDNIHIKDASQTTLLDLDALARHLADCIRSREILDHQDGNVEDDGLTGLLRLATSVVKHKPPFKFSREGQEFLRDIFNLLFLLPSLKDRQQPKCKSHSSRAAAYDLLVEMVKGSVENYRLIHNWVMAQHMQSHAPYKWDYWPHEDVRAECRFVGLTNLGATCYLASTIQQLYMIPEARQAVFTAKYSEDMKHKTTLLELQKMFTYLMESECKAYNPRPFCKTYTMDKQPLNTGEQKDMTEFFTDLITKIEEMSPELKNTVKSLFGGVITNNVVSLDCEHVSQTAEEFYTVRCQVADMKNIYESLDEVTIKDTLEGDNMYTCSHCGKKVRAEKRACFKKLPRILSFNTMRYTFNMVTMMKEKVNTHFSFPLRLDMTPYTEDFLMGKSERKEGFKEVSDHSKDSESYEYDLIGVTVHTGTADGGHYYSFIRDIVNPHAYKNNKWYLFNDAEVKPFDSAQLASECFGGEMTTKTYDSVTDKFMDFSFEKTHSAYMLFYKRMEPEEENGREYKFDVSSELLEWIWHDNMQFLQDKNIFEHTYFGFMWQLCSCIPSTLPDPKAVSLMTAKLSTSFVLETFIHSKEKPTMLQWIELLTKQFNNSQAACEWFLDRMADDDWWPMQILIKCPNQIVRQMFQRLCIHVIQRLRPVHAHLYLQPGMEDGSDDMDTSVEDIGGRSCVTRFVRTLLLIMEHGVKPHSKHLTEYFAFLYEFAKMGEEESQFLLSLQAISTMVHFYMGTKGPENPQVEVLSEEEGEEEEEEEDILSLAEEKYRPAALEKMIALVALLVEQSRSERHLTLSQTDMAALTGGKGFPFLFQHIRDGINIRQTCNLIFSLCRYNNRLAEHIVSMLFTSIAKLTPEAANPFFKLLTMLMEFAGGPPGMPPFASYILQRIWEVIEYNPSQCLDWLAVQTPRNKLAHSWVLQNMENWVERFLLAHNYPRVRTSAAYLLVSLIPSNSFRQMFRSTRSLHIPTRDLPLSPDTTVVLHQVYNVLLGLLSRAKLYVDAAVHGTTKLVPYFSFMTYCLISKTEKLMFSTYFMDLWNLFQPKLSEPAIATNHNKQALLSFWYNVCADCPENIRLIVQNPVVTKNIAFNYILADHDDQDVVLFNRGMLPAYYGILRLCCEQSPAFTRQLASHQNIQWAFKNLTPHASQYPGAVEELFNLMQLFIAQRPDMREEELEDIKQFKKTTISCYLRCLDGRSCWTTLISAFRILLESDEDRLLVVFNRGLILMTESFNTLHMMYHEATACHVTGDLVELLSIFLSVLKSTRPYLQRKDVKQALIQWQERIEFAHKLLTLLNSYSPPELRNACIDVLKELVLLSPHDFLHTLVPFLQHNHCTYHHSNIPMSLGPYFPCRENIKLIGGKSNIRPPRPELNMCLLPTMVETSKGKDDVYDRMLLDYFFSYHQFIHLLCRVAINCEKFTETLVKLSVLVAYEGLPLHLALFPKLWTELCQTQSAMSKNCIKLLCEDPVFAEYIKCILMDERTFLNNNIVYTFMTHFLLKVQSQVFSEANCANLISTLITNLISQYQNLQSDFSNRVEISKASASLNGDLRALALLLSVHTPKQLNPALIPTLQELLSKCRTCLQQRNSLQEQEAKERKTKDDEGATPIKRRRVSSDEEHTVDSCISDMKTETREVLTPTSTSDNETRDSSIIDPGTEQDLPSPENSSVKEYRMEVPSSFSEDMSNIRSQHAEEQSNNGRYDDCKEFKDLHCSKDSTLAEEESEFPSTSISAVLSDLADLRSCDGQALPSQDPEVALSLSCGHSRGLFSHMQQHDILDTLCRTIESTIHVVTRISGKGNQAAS

CN(CCC(O)c1ccc(Br)cc1)C(=O)CCl (stereo not given)
inactive: [1] -0.261 | [2] -0.0809 | [3] -0.17 | [4] -0.00535 | [5] -0.206
